# Shown are actives, neighbours in structure and some others; about 4.5% of the full set was active somewhere.
# hcDAF-12 act – H. contortus DAF-12 activation, primary screen | activation, % at 6.8 µM | HEK293 hcDAF-12 lit1-tk-luc reporter, luminescence; 0% DMSO, 100% Δ7-dafachronic acid | AID 652067 | actives 1.4% (n = 370,000);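 active means activation above the mean of all tested compounds plus 3 SD, cut at about 5.5% in these data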
# DAX1 inh-1 – blocks DAX1 repression of SF-1 activated StAR promoter; HEK293T StAR-luciferase reporter, SF-1/DAX-1 repression relief; inhibition, % at 6.8 µM; actives 1.1% (n = 370,000);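 active means inhibition above the mean over all tested compounds plus 3 SD, cut at about 3.6% in these data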;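 further: higher inhibition means more luminescence from relief of DAX-1 repression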
# DAX1 inh-2 – inhibitors of human orphan nuclear receptor DAX1 (NR0B1); HEK293 Gal4-DAX1 luciferase reporter, luminescence; inhibition, % at 6.75 µM; P51843; actives 0.99% (n = 340,000);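 active means inhibition above the mean over all tested compounds plus 3 SD, cut at about 4.2% in these data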;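 further: inhibition shows as a rise in luminescence from relieved DAX1 repression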
# Target sequence (P51843 207-470 limits assumed): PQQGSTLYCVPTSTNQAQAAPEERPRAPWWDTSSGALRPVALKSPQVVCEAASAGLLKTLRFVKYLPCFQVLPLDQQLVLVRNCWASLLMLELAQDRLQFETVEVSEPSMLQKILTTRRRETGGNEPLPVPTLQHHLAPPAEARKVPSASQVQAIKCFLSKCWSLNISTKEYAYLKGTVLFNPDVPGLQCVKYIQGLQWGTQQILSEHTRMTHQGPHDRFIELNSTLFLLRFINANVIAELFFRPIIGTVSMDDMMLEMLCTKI
# FXN GAA850 act – increases GAA850 frataxin promoter reporter activity. activation, % at 6 µM. actives 0.56% (n = 360,000). HEK293 lucGAA850 FXN promoter luciferase reporter, 24 h; percent of 10 µM SAHA response;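 active means activation above the average of all compounds screened plus 3 SD, cutoff fixed separately per campaign, cut at about 7.5% in these data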
# hgDAF12 agonist – activates the H. glycines DAF-12 receptor ligand-binding domain; actives 1.8% (n = 370,000); HEK293 GAL4-hgDAF12 UAS-luciferase reporter, agonist luminescence; normalized to butyrate control; activation, % at 6.8 µM; AID 687014;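 active means activation above a cutoff set at the mean of all screened compounds plus 3 SD, cut at about 10% in these data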
# ssDAF-12 act – activators of S. stercoralis DAF-12 nuclear receptor; HEK293 ssDAF-12/GRIP1 lit1-tk-luc reporter, luminescence; % of 3 µM dafachronic acid response; activation, % at 6.8 µM; actives 1% (n = 370,000); AID 652126;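 active means activation above the mean over all tested compounds plus 3 SD, cut at about 0.9% in these data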
# Numbers stand for hits; 0 = inactive; - = no result given.
SMILES,hcDAF-12 act,DAX1 inh-1,DAX1 inh-2,FXN GAA850 act,hgDAF12 agonist,ssDAF-12 act
C=CCC12C=C(OC)C(=O)C(C1=O)C(c1ccc(OC)cc1)C2C (stereo unspecified),0,0,-,-,0,0
Cc1ccc(NC(=S)Nc2cccc3ccccc23)cc1,0,0,0,0,0,1.0
CCCCCC(=O)Nc1ccc(C(=O)COC(=O)c2ccccn2)cc1,0,0,0,0,0,0
COCCCNC(=O)Cn1nc(Cc2ccncc2)c2ccccc2c1=O,0,0,-,-,0,0
COCCCn1c(SCC(=O)Nc2ccc(C(C)=O)cc2)nc2ccccc2c1=O,0,0,0,0,11,0
CN(C)CCN1C(=O)c2oc3ccccc3c(=O)c2C1c1ccc(F)cc1 (stereo unspecified),0,0,0,0,0,0
COc1cccc2cc(C(=O)OCC(=O)N3CC(C)OC(C)C3)c(=O)oc12 (stereo unspecified),5.7,0,5.5,0,0,0
CCn1c(=O)c(-c2cc(=O)[nH][nH]2)c(O)c2ccccc21,0,0,0,0,0,0
Cc1nc(N)nc(COc2ccccc2)n1,0,0,8.4,0,0,0
CN1CC=C(c2ccccc2)N(c2ccccc2)C1=O,0,0,-,-,0,0
C(=N\n1cnc2ccccc21)/c1cccnc1,0,0,0,0,0,0
COc1ccc(C2/C=C\CN(C(=O)c3ccccc3)CC(=O)N2Cc2cccc(F)c2)cc1 (stereo unspecified),0,0,0,0,0,0
O=C(Nc1nc2c(F)cc(F)cc2s1)C1CCN(C(=O)c2ccc(F)cc2)CC1,0,4.0,0,0,0,0
O=C(Nc1ccon1)c1sc2cc(Cl)ccc2c1Cl,0,0,0,0,0,0
COc1ccc2nc(NC(=O)c3ccccc3[N+](=O)[O-])sc2c1,0,0,4.4,0,0,0
O=C(Nc1ccc(Cl)cc1)N1CCc2ccccc2C1,0,0,0,0,0,0
NC(=O)CN(c1ccc([N+](=O)[O-])cc1)S(=O)(=O)c1ccccc1,0,0,4.4,0,0,0
CCc1ccccc1N(CC(=O)NC(C)(C)C)C(=O)CCC(=O)Nc1ccccn1,0,0,0,0,0,0
COc1ccc(-c2c(C)nc3c(-c4ccsc4)cnn3c2N)cc1,0,0,5.2,0,0,0
COc1ccccc1NC(=O)OC(C)c1ccc(Cl)cc1 (stereo unspecified),0,0,4.5,0,0,0
CCOC(=S)SCc1cn2cccc(C)c2n1,0,0,5.0,0,0,0
N=C1C(=O)OCC1c1ccccc1NC(=O)c1ccc(F)cc1 (stereo unspecified),0,0,0,0,0,0
Cc1cccc(Cc2nnc(CCC(=O)N3CCCCC3c3nccs3)o2)c1 (stereo unspecified),0,0,0,0,0,0
COc1ccc(N2C(=O)[C@@H]3[C@H](C2=O)[C@H]2c4ccccc4C=CN2[C@@H]3C(=O)Nc2ccccc2)cc1,6.1,0,0,0,0,0
COC(=O)c1cc(=O)n(Cc2ccc3c(c2)OCO3)c(=Nc2ccc(F)cc2)s1,0,0,0,0,0,0
SMILES,hcDAF-12 act,DAX1 inh-1,DAX1 inh-2,FXN GAA850 act,hgDAF12 agonist,ssDAF-12 act
CCn1cc(C(=O)NCCCN2CCC(C)CC2)c(=O)c2cc(S(=O)(=O)N3CCCC3)ccc21,0,0,0,0,0,0
CC(C)(C)c1ccc(S(=O)(=O)NCC(=O)N2CCN(c3ncccn3)CC2)cc1,0,0,-,-,0,0
O=S1(=O)CC(O)C(N(CCO)C(=S)Nc2ccccc2)C1 (stereo unspecified),0,0,5.3,0,0,0
COc1cccc(OCc2ccc(Cn3nc(NC(=O)NCCc4ccc(OC)c(OC)c4)c4ccccc43)cc2)c1,5.8,0,-,0,0,2.2
CS(=O)(=O)N1CCC(C(=O)N2CCN(c3ccccc3F)CC2)CC1,0,0,0,0,0,0
CCOC(=O)C1CCN(c2cc(=O)n(-c3ccccc3Cl)c(=O)[nH]2)CC1,0,0,4.2,0,0,0
Cc1ccc(OCC(=O)N2CCc3ccccc32)c([N+](=O)[O-])n1,0,0,0,0,10.7,0
COc1cc(OC)cc(C(=O)NNC(=O)c2ccccn2)c1,0,0,0,0,0,0
CCc1ccc(N(CC(=O)N2CCCC2)S(C)(=O)=O)cc1,0,0,0,0,0,0
CCN1CCN(CC(=O)Nc2cc(C)on2)CC1,0,0,0,0,0,0
O=[N+]([O-])c1cccnc1NCCc1c[nH]c2ccccc12,0,0,0,0,12.3,1.0
C=CCN1C(=O)c2[nH]nc(-c3ccccc3)c2C1c1ccc(C)cc1 (stereo unspecified),0,0,-,-,0,0
O=C(COC(=O)c1cc2c(s1)CCC2)Nc1ccc(F)cc1,0,0,4.5,0,0,0
CC(=O)N[C@@H](C)CCc1ccc(Oc2ccc(OC(C)C)nc2)cc1,0,-,-,-,0,0
O=C(C(=O)N1CCc2ccccc2C1)c1cn(CC(=O)N2CCOCC2)c2ccccc12,0,0,0,0,0,1.8
O=C(Nc1cccc(Cl)c1)OC1CCC12CCC(c1ccccc1)CC2 (stereo unspecified),0,0,-,-,0,0
O=C(NCc1ccccn1)Nc1ccc(Br)cc1Cl,0,5.2,0,0,0,0
CC1NC(=O)c2cc3ccccc3cc2-n2c1nc1cc(Cl)ccc1c2=O (stereo unspecified),0,0,0,0,0,1.1
COc1ccccc1NC=C1C(=O)OC(C)(C)OC1=O,0,0,0,0,0,0
CCOCCCNC(=O)/C(C#N)=C/c1ccc(-c2ccc(S(=O)(=O)N3CCOCC3)cc2)o1,-,-,0,0,-,-
CC(C)CN1CCN(Cc2cc3ccccc3[nH]2)CC1CCO (stereo unspecified),0,0,0,0,0,0
O=C(N/N=C/c1c[nH]c2ccccc12)c1cc(Cl)ccc1O,0,0,0,0,0,1.6
Cc1cnc(NC(=O)CC2CCCC2)s1,0,0,0,0,10.5,0
O=[N+]([O-])c1cccnc1NCCc1ccccc1,0,0,0,0,0,0
C=CCN=C1NC(c2cccc(Cl)c2)C(C(=O)OC)=C(C)N1Cc1cccc(C(F)(F)F)c1 (stereo unspecified),0,0,-,-,0,0
SMILES,hcDAF-12 act,DAX1 inh-1,DAX1 inh-2,FXN GAA850 act,hgDAF12 agonist,ssDAF-12 act
Cc1cc(NC(=O)C(=O)NCc2cccc(Cl)c2)no1,0,0,5.5,0,0,0
COC(=O)c1ccc(COc2ccccc2/C=C(\C#N)C(=O)Nc2ccc(C)cc2)cc1,0,3.9,0,0,10.7,0
COc1ccc(C(=O)CC(=O)c2ccc(C(C)(C)C)cc2)cc1,0,0,0,0,0,0
CCN(CC)C(=O)CNc1nnnn1-c1ccccc1,0,0,-,-,0,0
Cc1oc2ccc(O)cc2c1C(=O)c1ccc([N+](=O)[O-])cc1,0,0,0,0,0,0
COC(=O)[C@]12C[C@H](CC(=O)NCCC(C)C)C(=O)N(Cc3ccco3)C1=C[C@H](C(C)(C)C)O[C@@H]2C,0,0,-,-,0,0
C#CCn1c2ccccc2c(=O)n1C(C)CBr (stereo unspecified),0,0,-,-,0,1.1

# Screening results (PubChem BioAssay)
